Screening data (PubChem BioAssay)
Shown are actives, neighbours in structure and some others; about 19% of the full set was active somewhere.
TDP1 cell CPT: growth inhibition of DT40 Tdp1-/-;hTDP1 cells with camptothecin (screen for TDP1 inhibitors); 420,000 tested, 12% active; Potency, µM (highest dose often 46.2 µM), actives largely listed as inhibitors; chicken DT40 Tdp1-/-;hTDP1 cells + 20 nM CPT, ATP luminescence, 48 h; note: nearly all actives have a fitted effect of over 55% in size
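Cell growth measured by CellTiter-Glo luminescence after a minimum 48 h, 37 C compound exposure with 20 nM CPT in Tdp1-knockout DT40 cells stably expressing hTDP1, seeded 400/well; qHTS titration format.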
DT40 TDP1 no CPT: qHTS for Inhibitors of human tyrosyl-DNA phosphodiesterase 1 (TDP1): qHTS in cells in absence of CPT | DT40 Tdp1-/- hTDP1 cells, no CPT, ATP luminescence, 48 h | 420,000 tested, 15% active | Potency, µM (titrated, usually from 46.2 µM), hits mostly inhibitors; note: nearly all actives have a fitted effect of over 55% in size
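Seeded 400 DT40-hTDP1 cells/well (vehicle DMSO, no 20 nM CPT); pinned compounds; ≥48 hr at 37 °C; CellTiter-Glo luminescence as viability measure.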
HT1080 IDH1KD tx: HT-1080 IDH1 knockdown cell toxicity (counter line) | 360,000 tested, 2% active | AID 686971 | HT-1080 IDH1 knockdown viability, ATP luminescence, 48 h | Potency, µM (top dose mostly 46.1 µM), most hits filed as cytotoxic
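IDH1KD HT-1080 cells, 750/well, RPMI + 5% FBS; compound pinned after 2 h settling; 48 h, 37 °C; CellTiter-Glo luminescence; % activity normalised to DMSO and no-cell wells; curves fitted, classed by r2 and efficacy.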
KB-3-1 cytotox: kills parental KB-3-1 adenocarcinoma cells. KB-3-1 viability, CellTiter-Glo ATP luminescence, 72 h. Potency, µM (top dose mostly 46.1 µM), most hits filed as cytotoxic. 400,000 tested, 1.4% active; note: nearly all actives have a fitted effect of over 60% in size
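KB-3-1 parental drug-naive adenocarcinoma cells in DMEM/10% FBS, incubated 72 h at 37 C with pin-transferred compounds across a concentration series. Viability by CellTiter-Glo luminescence; concentration-response curves fitted after normalization.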
KB-V1 cytotox: KB-V1 MDR subline cytotoxicity; 400,000 tested, 3.4% active; KB-V1 MDR cells viability, CellTiter-Glo, 72 h; AID 1347076; Potency, µM (titrated, usually from 46.1 µM), actives largely listed as cytotoxic; note: nearly all actives have a fitted effect of over 60% in size
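KB-V1, DMEM (no phenol red) + 10% FBS; cpd pin-transferred, titration series; 72 h, 37 degrees C; CellTiter-Glo, luminescence. Data normalized, curve-fit.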
HT1080-NT tox: kills 2HG-producing HT-1080-NT fibrosarcoma cells | HT-1080-NT fibrosarcoma viability, CellTiter-Glo ATP luminescence, 48 h | Potency, µM (highest dose often 46.1 µM), most hits filed as cytotoxic | 360,000 tested, 1.6% active | AID 686970;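 note: NT is the 2HG producing partner of a matched IDH1 knockdown line; nearly all actives have a fitted effect of over 55% in size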
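Read-out is CellTiter-Glo luminescence after 10 minutes at room temperature, following 48 hours' compound treatment of HT-1080-NT cells (750 cells/well, RPMI, 5% FBS, 37 degrees C).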
A number is an active result. Calls come from the whole dose curve; as a rule, active = well fitted curve in the direction sought with a large enough effect; inconclusive = small, poorly fitted or top-dose-only effect, or another doubt; inactive = no such curve, though single readings can be large; an effect the other way counts as inactive or inconclusive.

For N#C/C(=C\c1ccc2c(c1)OCCO2)C(=O)Nc1nccs1 the results were TDP1 cell CPT inactive, DT40 TDP1 no CPT inactive, HT1080 IDH1KD tx inactive, KB-3-1 cytotox inactive, KB-V1 cytotox inactive and HT1080-NT tox inactive.
Screening O=[N+]([O-])c1c(NCc2ccccc2)cc(N2CCc3ccccc3C2)c2nonc12 returned TDP1 cell CPT inconclusive, DT40 TDP1 no CPT 20.6µM, HT1080 IDH1KD tx inactive, KB-3-1 cytotox inactive, KB-V1 cytotox inactive and HT1080-NT tox inactive.
COC(=O)c1ccc(CSc2nnc(CNC(=O)c3ccccc3F)o2)o1 was read as TDP1 cell CPT inactive, DT40 TDP1 no CPT inactive, HT1080 IDH1KD tx inactive, KB-3-1 cytotox inactive, KB-V1 cytotox inactive and HT1080-NT tox inactive.
COC(=O)c1ccccc1NC(=O)CC(=O)Nc1ccccc1C(=O)OC was read as TDP1 cell CPT inactive, DT40 TDP1 no CPT inconclusive, HT1080 IDH1KD tx inactive, KB-3-1 cytotox inactive, KB-V1 cytotox inactive and HT1080-NT tox inactive.
For CC1CCN(CCCCOc2cccc(C(C)C)c2)CC1 the results were TDP1 cell CPT 16µM, DT40 TDP1 no CPT inconclusive, HT1080 IDH1KD tx inactive, KB-3-1 cytotox inactive, KB-V1 cytotox inactive and HT1080-NT tox inactive.
CCOc1ccc(S(=O)(=O)NCc2ccncc2)cc1NC(=O)c1ccccc1F was read as TDP1 cell CPT inactive, DT40 TDP1 no CPT 1.5µM, HT1080 IDH1KD tx 23µM, KB-3-1 cytotox inconclusive, KB-V1 cytotox inconclusive and HT1080-NT tox inconclusive.
For COc1ccc(O)c(/C=N/Nc2nc(Nc3ccccc3)nc(-n3nc(C)cc3C)n2)c1 the results were TDP1 cell CPT 0.581µM, DT40 TDP1 no CPT 0.517µM, HT1080 IDH1KD tx 16.4µM, KB-3-1 cytotox 14.6µM, KB-V1 cytotox inconclusive and HT1080-NT tox inconclusive.
c1ccc(-c2cnc(C3CCCCC3)o2)cc1 was read as TDP1 cell CPT inactive, DT40 TDP1 no CPT inactive, HT1080 IDH1KD tx inactive, KB-3-1 cytotox inactive, KB-V1 cytotox inactive and HT1080-NT tox inactive.
O=C(Nc1ccc(Br)cc1F)C(NS(=O)(=O)c1cccc2nsnc12)c1ccccc1 (configuration not stated) was read as TDP1 cell CPT inactive, DT40 TDP1 no CPT inactive, KB-3-1 cytotox inactive and KB-V1 cytotox inactive.
COc1cccc2cc(C(=O)CC3(O)C(=O)N(Cc4ccccc4)c4ccccc43)c(=O)oc12 (configuration not stated) was read as TDP1 cell CPT 13µM, DT40 TDP1 no CPT 6.5µM, HT1080 IDH1KD tx inactive, KB-3-1 cytotox inactive, KB-V1 cytotox inactive and HT1080-NT tox inactive.
`CCOC(=O)N1CCN(c2cc(=O)n(-c3cccc(C)c3)c(=O)[nH]2)CC1` gave TDP1 cell CPT inactive, DT40 TDP1 no CPT inactive, HT1080 IDH1KD tx inactive, KB-3-1 cytotox inactive, KB-V1 cytotox inactive and HT1080-NT tox inactive.
`O=C(Nc1ccc(F)c(Cl)c1)Nc1csc2ccccc12` gave TDP1 cell CPT 5.17µM, DT40 TDP1 no CPT 3.66µM, HT1080 IDH1KD tx 6.51µM, KB-3-1 cytotox inconclusive, KB-V1 cytotox 11.6µM and HT1080-NT tox 9.2µM.
Screening Cc1occc1C(=O)N(C)CC1CCCN(CCc2ccc(Cl)cc2)C1 (configuration not stated) returned TDP1 cell CPT inconclusive, DT40 TDP1 no CPT 21µM, HT1080 IDH1KD tx inactive, KB-3-1 cytotox inactive, KB-V1 cytotox inactive and HT1080-NT tox inactive.
For COc1ccc(Nc2nc(NCc3ccco3)nc(N/N=C/c3ccccc3)n2)cc1 the results were TDP1 cell CPT inconclusive, DT40 TDP1 no CPT inconclusive, HT1080 IDH1KD tx inactive, KB-3-1 cytotox inactive, KB-V1 cytotox inactive and HT1080-NT tox inactive.
`CC(C)c1nc(C(N)=O)c2[nH]c(=O)n(-c3ccc(F)cc3)c2n1` gave TDP1 cell CPT inactive, DT40 TDP1 no CPT inconclusive, HT1080 IDH1KD tx inactive, KB-3-1 cytotox inactive, KB-V1 cytotox inactive and HT1080-NT tox inactive.
For Cc1nn2c(CN(C(=O)COc3ccccc3)c3ccccc3)nnc2c2ccccc12 the results were TDP1 cell CPT inconclusive, DT40 TDP1 no CPT inconclusive, HT1080 IDH1KD tx inactive, KB-3-1 cytotox inconclusive, KB-V1 cytotox 4.61µM and HT1080-NT tox inactive.
For COc1ccc(C2CCc3cc(OC)c(OC)cc3C2NC=O)cc1OC (configuration not stated) the results were TDP1 cell CPT inactive, DT40 TDP1 no CPT inconclusive, HT1080 IDH1KD tx inactive, KB-3-1 cytotox inactive, KB-V1 cytotox inactive and HT1080-NT tox inactive.
For CCOc1ccc(/C(O)=C/C(=O)C(=O)Nc2ccc(S(=O)(=O)NC(C)=O)cc2)cc1 the results were TDP1 cell CPT 26µM, DT40 TDP1 no CPT inactive, HT1080 IDH1KD tx inactive, KB-3-1 cytotox inactive, KB-V1 cytotox inactive and HT1080-NT tox inactive.
Screening CCCN(CCC)C(=O)Cn1c(=O)n(-c2cccc(OC)c2)c(=O)c2c(C)c(C(=O)N(C)C)sc21 returned TDP1 cell CPT inactive and DT40 TDP1 no CPT inactive.
Screening CCc1ccc(Sc2cc(C(=O)NCc3cccc(OC)c3)c3ccccc3n2)cc1 returned TDP1 cell CPT 16.4µM, DT40 TDP1 no CPT inconclusive, KB-3-1 cytotox inactive and KB-V1 cytotox inactive.
O=C(NCc1cccs1)C1CC(=O)N(c2ccc(Cl)cc2)C1 (configuration not stated) was read as TDP1 cell CPT inactive, DT40 TDP1 no CPT inactive, HT1080 IDH1KD tx inactive, KB-3-1 cytotox inactive, KB-V1 cytotox inconclusive and HT1080-NT tox inactive.
`O=C(NN1CCN(Cc2ccccc2Cl)CC1)c1ccc(Cl)cc1` gave TDP1 cell CPT inconclusive, DT40 TDP1 no CPT 11.6µM, HT1080 IDH1KD tx inactive, KB-3-1 cytotox inactive, KB-V1 cytotox inconclusive and HT1080-NT tox inactive.
`CCOc1c(Cl)cc(/C=N/NC(N)=S)cc1OC` gave TDP1 cell CPT inconclusive, DT40 TDP1 no CPT 23µM, HT1080 IDH1KD tx inactive, KB-3-1 cytotox inactive, KB-V1 cytotox 7.3µM and HT1080-NT tox inactive.
`COC(=O)[C@@]1(Cc2ccc(F)cc2)[C@H]2c3cc(C(=O)N(C)C)n(Cc4ccccc4)c3C[C@H]2CN1C(=O)c1ccccc1` gave TDP1 cell CPT 5.2µM, DT40 TDP1 no CPT 21µM, HT1080 IDH1KD tx inactive, KB-3-1 cytotox inactive, KB-V1 cytotox inactive and HT1080-NT tox inconclusive.
For COC(=O)c1cc2ccccn2c2c(C(=O)OC)c(C(=O)OC)cc1-2 the results were TDP1 cell CPT inactive, DT40 TDP1 no CPT inconclusive, HT1080 IDH1KD tx inactive, KB-3-1 cytotox inactive, KB-V1 cytotox inactive and HT1080-NT tox inactive.
For Cc1ccc(/C(N)=N/OC(=O)c2cccc(Cn3cc(C(F)(F)F)ccc3=O)c2)cc1 the results were TDP1 cell CPT inconclusive, DT40 TDP1 no CPT 18µM, HT1080 IDH1KD tx inconclusive, KB-3-1 cytotox inactive, KB-V1 cytotox inconclusive and HT1080-NT tox inconclusive.
